The source of these data is PubChem BioAssay (NCI).

Values joined by “and” are separate entries in the source; they are usually repeats but may differ in a detail not shown here. Equal entries are not always repeated. This is part of a sample that, as a whole, favours compounds with a hit. Of some 83,000 tested, about 20% had one in any assay.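 Treatment: one concentration, 48 hours, 96-well format. Scoring: percent growth, with anything below 10 considered active.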 Active and inactive are the calls of the source.

Holding throughout (assay): NCI-60 one-dose screen, 48 h (100 = growth as untreated, 0 = no growth, -100 = all killed)
The subject of assay [1] is SK-MEL-2 melanoma. As to conditions: 10 µM.
The test system of assay [2] is EKVX NSCLC. The conditions noted are these: 10 µM.
Assay [3] relates to SN12C renal. As to conditions: 10 µM.
The subject of assay [4] is UO-31 renal. As to conditions: 10 µM.
For assay [5], the system named is TK-10 renal. The conditions noted are these: 10 µM unless noted.
For assay [6], the system named is ACHN renal. The conditions noted are these: 10 µM.
Assay [7] concerns CAKI-1 renal. As to conditions: 10 µM.
For assay [8], the system named is A498 renal. As to conditions: 10 µM.
Assay [9] deals with HL-60(TB) leukemia. The conditions noted are these: 10 µM.
The test system of assay [10] is CCRF-CEM leukemia. As to conditions: 10 µM.

`COC12C(COC(N)=O)C3=C(C(=O)C(C)=C(N)C3=O)N1CC1C2N1C` (stereo not given): the growth in [1] is 91.4% (inactive); in assay [2], 91.7% (inactive); in assay [3], 46.8% (inactive); in [4], 32.7% (inactive); in assay [5], 69.4% (inactive); in assay [6], 10.8% (inactive). Moreover, the growth was 16.6% (inactive) in assay [7], 46.9% (inactive) in [8], -23.2% (active) in assay [9] and 24.8% (inactive) in assay [10].
As for `CCOP(=O)(OCC)/C(C#N)=C/c1ccc(Br)cc1`, the growth was 103% (inactive) in [1]; 97.6% (inactive) in assay [2]; 98.5% (inactive) in assay [3]; 81.3% (inactive) in assay [4]; 104% (inactive) in assay [5]; 98.6% (inactive) in [6]. Further, the growth was 76.2% (inactive) in assay [7], 121% (inactive) in assay [8], 92.1% (inactive) in assay [9] and 100% (inactive) in assay [10].
Turning to `C[C@]12CC[C@H]3[C@@H](CCC4=CC(=O)CC[C@@H]43)[C@@H]1CC[C@@H]2OC(=O)N(CCCl)N=O`, the growth in [1] was 27.4% (inactive); in assay [2] it was 119% (inactive); in [3] it was 23.2% (inactive); in assay [4], 40.8% (inactive); in assay [5] it was 87.6% (inactive); in assay [6], 13% (inactive). For the same compound, the growth in [7] is 27.4% (inactive); in assay [8], 58% (inactive); in assay [9], -22.6% (active); in assay [10], 11% (inactive).
`ClCc1ccc2ccccc2n1`: the growth was 99.4% (inactive) in assay [1]; 93.2% (inactive) in assay [2]; 86% (inactive) in assay [3]; 89.8% (inactive) in assay [4]; 113% (inactive) in assay [5]; 96.8% (inactive) in assay [6]. The growth was 58.5% (inactive) in assay [7], 98.1% (inactive) in assay [8], 66.3% (inactive) in [9] and 103% (inactive) in assay [10].
Turning to `Cc1cc([N+](=O)[O-])c2ccccc2[n+]1[O-]`, the growth was -57.5% (active) and -79.5% (active) in assay [1]; 89.4% (inactive) in assay [2]; -5.98% (active) and -21.1% (active) in [3]; -26.7% (active) and -48.8% (active) in [4]; -31.3% (active) and -29.9% (active) in assay [5]; -35.6% (active) and -73.4% (active) in [6]. In addition, the growth was 8.17% (active) and -82.2% (active) in [7]; -59.8% (active) and -80.3% (active) in [8]; 41% (inactive) and -30.6% (active) in assay [9]; 17% (inactive) and -2.8% (active) in assay [10].
Take `COc1cc(/C=C(/C)[N+](=O)[O-])ccc1O`: the growth was 19.6% (inactive) and 72.1% (inactive) in [1]; 84.6% (inactive) in assay [2]; 27.5% (inactive) and 23.2% (inactive) in assay [3]; -10.8% (active) and -16.8% (active) in [4]; -21.2% (active) and 61.7% (inactive) in assay [5]; -39.8% (active) and 16.4% (inactive) in assay [6]. Also, the growth in assay [7] was -0.672% (active); in assay [8] it was 87.9% (inactive) and 100% (inactive); in assay [9] it was -17.3% (active) and -34.3% (active); in assay [10], -35% (active).
`O=[N+]([O-])c1ccc(Br)c([N+](=O)[O-])c1`: the growth in assay [1] is 96.8% (inactive); in assay [2], 115% (inactive); in assay [3], 90.1% (inactive); in assay [4], -18.2% (active); in [5] it was 102% (inactive); in [6], 52.6% (inactive). For the same compound, the growth in assay [7] was -93.5% (active); in [8], 98.3% (inactive); in assay [9], 43% (inactive); in assay [10] it was 46.4% (inactive).
`CC12OOC(c3ccccc31)c1c2ccc2ccccc12` (stereo not given): the growth in assay [1] was 71.7% (inactive); in [2], -51.5% (active); in [3] it was 94.4% (inactive); in [4], -95.4% (active); in [5], -42.6% (active); in [6] it was -100% (active). In addition, the growth in [7] is -56.1% (active); in assay [8], 133% (inactive); in assay [9] it was -63.5% (active); in [10] it was -41.8% (active).
`O=[N+]([O-])/C=C\c1ccc2c(c1)OCO2`: the growth is 115% (inactive) in [1]; 96.9% (inactive) in assay [2]; 94.2% (inactive) in assay [3]; 64.5% (inactive) in assay [4]; 87.1% (inactive) in assay [5]; 90.4% (inactive) in assay [6]. Besides, the growth in assay [7] was 86.6% (inactive); in assay [8], 96.5% (inactive); in [9] it was 106% (inactive); in assay [10], 92.5% (inactive).
In the case of `C/C1=C\[C@H](C)C[C@H](C)OC(=O)C[C@H](c2ccc(O)cc2)NC(=O)[C@@H](Cc2c(Br)[nH]c3ccccc23)N(C)C(=O)[C@H](C)NC(=O)[C@@H](C)C1`, the growth in [1] was -67.3% (active); in assay [2], -23.6% (active); in assay [3], 14.2% (inactive); in [4], -92.1% (active); in assay [5], -81.7% (active); in assay [6] it was -18.7% (active). Further, the growth is -43.2% (active) in [7], -78.8% (active) in [8], -44% (active) in assay [9] and -21.5% (active) in assay [10].
`Oc1ccccc1-c1ccccc1`: the growth in assay [1] is 98.1% (inactive) and 98.2% (inactive); in assay [2], 116% (inactive); in assay [3], 104% (inactive) and 92.6% (inactive); in assay [4], 91.1% (inactive); in [5], 97.4% (inactive) and 105% (inactive); in assay [6] it was 95.2% (inactive) and 104% (inactive). In addition, the growth in assay [7] is 97.4% (inactive) and 121% (inactive); in assay [8], 85.5% (inactive) and 108% (inactive); in assay [9], 96.2% (inactive) and 103% (inactive); in assay [10], 103% (inactive) and 94.8% (inactive).
